A selection: hits, their analogues and other compounds. The true share with any hit is near 2.1%.
FUS yeast rescue – qHTS for Suppressors of FUS Proteinopathy: Primary screen using FUS-linked yeast assay; S. cerevisiae FUS-expressing, growth rescue, OD600, 24 h; Potency, µM (top dose mostly 76.6 µM), usual class: activators; actives 0.24% (n = 390,000); further: nearly all actives have a fitted effect of over 55% in size
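Yeast expressing FUS under galactose induction, OD 0.005 in 2% galactose medium; compounds in a dilution series, 24 h at 30C. Growth rescue by absorbance at 600 nm; CP55940 positive control, DMSO negative.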
TDP-43 yeast inh – qHTS of TDP-43 Inhibitors; TDP-43 expressing yeast growth rescue, BacTiter-Glo, 24 h; Potency, µM (series often up to 46.1 µM), usual class: activators; actives 1.8% (n = 410,000); AID 652104, 2013; further: nearly all actives have a fitted effect of over 50% in size
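In this qHTS, compounds that restore growth of yeast expressing TDP-43 appear as activators. Cells (OD600=0.02, galactose medium, raffinose-pregrown) are incubated with compound 24 hr at 30 deg C and growth is quantified by BacTiter-Glo.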
Abeta rescue – qHTS for compounds that reverse cellular toxicity of Amyloid beta (A-beta) peptide in yeast: Primary Screen. actives 0.063% (n = 410,000). Potency, µM (series often up to 46.1 µM), usual class: activators. yeast expressing A-beta42, growth rescue, OD600, 48 h; response scale: 0% DMSO, 100% iron-clioquinol control. AID 1347071, 2019; further: nearly all actives have a fitted effect of over 55% in size
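Yeast growth medium received pinned compounds, then yeast cells expressing toxic A-beta were added; plates incubated at 30 C for 48 hr. Growth read as absorbance at 600 nm, normalized to DMSO and equimolar FeCl3 plus clioquinol controls.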
aSyn yeast inh – qHTS of alpha-syn Inhibitors; Yeast expressing alpha-synuclein, growth rescue, BacTiter-Glo, 24 h; Potency, µM (series often up to 46.1 µM), usual class: activators; actives 0.14% (n = 370,000); further: nearly all actives have a fitted effect of over 65% in size
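Screening used galactose-induced yeast with toxic alpha-synuclein levels, exposed to compound for 24 hr at 30 deg C. Cell growth, read with BacTiter-Glo luminescence, gave the measured signal.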
A number is an active result; . = inactive; ? = inconclusive; / = no result shown; [ ] = remark or other dose. The call rests on the fitted dose curve; in most records, active means well fitted curve in the direction sought with a large enough effect; inconclusive means small, poorly fitted or top-dose-only effect, or another doubt; inactive means no such curve, though single readings can be large; an effect the other way counts as inactive or inconclusive.

SMILES	FUS yeast rescue	TDP-43 yeast inh	Abeta rescue	aSyn yeast inh
Cc1cccc(NNC(=S)Nc2c(C)cccc2C)c1	.	?	7.1µM	.
CC[C@@H](CCCc1ccc(F)cc1)CN(Cc1ccc(OC)cc1)S(=O)(=O)c1ccc(C)cc1	.	/	/	/
O=C(COc1ccc(Br)cc1)N1CCN(c2ccc([N+](=O)[O-])c(N3CCCCC3)c2)CC1	.	8.9µM	.	.
O=[N+]([O-])c1ccc2c(c1)/C(=N\O)c1ccccc1-2	.	.	.	.
Cc1ccc(NC(=O)Cc2cccs2)cc1Cl	.	20µM	.	.
C=CCN1[C@@H](Cc2ccccc2)COc2cccc(F)c2S1(=O)=O	.	/	/	/
CCCC(=O)N1CCC[C@]2(CC[C@@H](CCC(=O)N(CC)CC)O2)C1	.	/	/	/
COc1ccc([C@H]2CC(=O)C=C(c3cccc(C(C)C)c3)C2)cc1	.	.	.	.
C=CCN(c1ccccc1)S(=O)(=O)c1cccc(C(=O)Nc2ccc(N3CCOCC3)cc2)c1	.	14µM	.	.
COc1ccc(OC(C)C(=O)Nc2cccc([N+](=O)[O-])c2)cc1 (configuration not stated)	/	10µM	.	.
Cc1cc(-c2ccc(C)c(S(=O)(=O)NCCc3ccc(S(N)(=O)=O)cc3)c2)on1	.	.	.	.
CCc1ccc(NC(=O)CCCn2nc(CC)n3c(cc4occc43)c2=O)cc1	.	.	.	.
Oc1ccc(/C=N/Nc2ncc(Br)cn2)c(O)c1	.	.	.	17.8µM
COc1ccc(Br)cc1C(=O)Nc1cccc(NC(=O)c2ccco2)c1	/	8.91µM	.	.
CCC(C)[C@@H](NC(=O)OC(C)(C)C)c1nnc(S(=O)(=O)Cc2cccc(C)c2)o1 (some centres not stated)	.	7.9µM	.	.
CC(=O)c1ccc(N2C(=O)Nc3ccccc3S2(=O)=O)cc1	.	.	.	/
CC1(C)CC(=O)N(CC(=O)N2CCN(c3cccc(C(F)(F)F)c3)CC2)c2ccccc2S1(=O)=O	.	/	/	/
Cc1cccc(C2C=C(c3ccc(F)cc3)Nc3nc4ccccc4n32)c1 (configuration not stated)	.	32µM	.	/
CN(Cc1nc2ccccc2c(=O)[nH]1)C(=O)c1ccccc1OCc1ccc(Cl)cc1	.	20µM	.	.
COCCNC(=O)CSc1nc2cc3c(cc2c(=O)n1Cc1ccc(C(=O)NCCc2ccc(OC)c(OC)c2)cc1)OCO3	.	.	.	/
Cc1cc(Sc2ncnc(N)c2[N+](=O)[O-])ncn1	.	22µM	.	.
CN1CCN(c2ccc3c(c2)Oc2ccccc2CN(Cc2cn(Cc4ccc(F)cc4)nn2)S3(=O)=O)CC1	.	/	/	/
COc1ccccc1CNC(=O)CSc1nc(-c2ccccc2)cn1N	.	.	.	.
O=C(Nc1ccccc1F)c1ccc(CSc2ccccc2)o1	.	13µM	.	.
COc1ccc(-n2cnc3cc(C(=O)NC4CCCCCC4)ccc32)cc1	.	35µM	.	/
SMILES	FUS yeast rescue	TDP-43 yeast inh	Abeta rescue	aSyn yeast inh
Cc1ccc(SCc2ccc(C(=O)Nc3nccs3)o2)cc1	.	13µM	?	.
CN(Cc1ccccc1)C(=O)COC(=O)c1ccc2ccccc2n1	.	.	.	.
O=C1c2ccccc2NC(c2ccc(-c3ccc(F)cc3)o2)N1O (configuration not stated)	.	/	.	/
CN1C(=O)/C(=N\OC(=O)c2cccc3ccccc23)c2ccccc21	.	17.8µM	.	?
Cc1nnc2c3ccccc3nc(Nc3cccc(O)c3)n12	.	35µM	.	/
C[C@H]1Cn2nncc2Cn2c3ccccc3c(=O)n21	.	/	/	/
O=C(COc1ccccc1C(=O)NCc1ccccc1)Nc1ccc(I)cc1	.	/	/	/
CCn1cc2nc(SCC(=O)Nc3ccc(OC)c(Cl)c3)n(Cc3ccc(OC)cc3)c(=O)c2n1	.	.	.	/
CCC1Nc2ncnc(N3CCc4ccccc4C3)c2N(Cc2ccc(Br)cc2)C1=O (configuration not stated)	?	35µM	.	?
Cc1ccc(C)c(N2C(=O)N(C)c3ccccc3S2(=O)=O)c1	.	?	.	/
CC(CNC(=O)CCCn1c(=O)c2cccn2c2ccc(F)cc21)c1ccccc1 (configuration not stated)	?	25µM	.	/
CCOC(=O)c1noc2ncnc(NCc3ccccc3OC)c12	.	28µM	.	/
CCOC(=O)C1CCCN(S(=O)(=O)c2cc(-c3cc(C)no3)ccc2C)C1 (configuration not stated)	?	35.5µM	.	/
